From PubChem BioAssay
For some assays here: Results with a measured potency or affinity are listed apart. Calls of active or inactive are those of the source. Unless noted, no rule for the calls is given here.

These molecules were tested against Protein kinase 7 (PK7), Plasmodium falciparum 3D7 (PF3D7_0213400) (UniProt Q7YTF7) (assay: inhibition of Plasmodium PK7 catalytic activity – biochemical, TCAMS antimalarial set, Kinase-Glo luminescence (AID 1159587)). Conditions: recombinant PfPK7, Kinase-Glo ATP depletion luminescence.
Protein kinase 7 (PK7), Plasmodium falciparum 3D7 (PF3D7_0213400), sequence (Q7YTF7 1-343): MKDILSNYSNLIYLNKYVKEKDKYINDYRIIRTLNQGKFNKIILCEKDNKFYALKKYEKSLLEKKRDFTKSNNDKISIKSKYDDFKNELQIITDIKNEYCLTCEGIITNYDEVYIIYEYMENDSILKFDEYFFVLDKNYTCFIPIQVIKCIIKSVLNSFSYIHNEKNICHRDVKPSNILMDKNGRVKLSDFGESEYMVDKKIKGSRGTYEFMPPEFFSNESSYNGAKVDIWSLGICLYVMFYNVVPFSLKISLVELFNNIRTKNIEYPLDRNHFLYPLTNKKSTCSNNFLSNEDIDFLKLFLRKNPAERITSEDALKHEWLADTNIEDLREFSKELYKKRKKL

outcome, inactive:
CC(=O)N/N=C/[C@H](CCc1ccccc1)NC(=O)[C@H](CC(C)C)NC(=O)c1ccc(OCCN2CCOCC2)cc1
CN1CCN(Cc2ccc(-c3cc4nccc(Nc5ccc(Oc6ccccc6)cc5)c4cc3Cl)o2)CC1
Cc1ccc(NCc2cccc(F)c2)cc1S(=O)(=O)N[C@@H]1CCN(C#N)C1
COc1ccc(NC(=O)N2CCN(CCCCCNC(=O)/C=C/c3ccc(C(F)(F)F)cc3)CC2)cc1Cl
NC1=NC(c2ccccc2)(c2cccc(O)c2)C(=O)N1CCCc1ccccc1 (stereo not given)
COc1c(C2CCN(CCCCNC(=O)c3noc(-c4ccc(C#N)cc4)n3)CC2)ccc2c1CCCC2
Cc1noc(C)c1-c1ccc2c(Nc3ccccc3C(C)(C)C)c(C(=O)NCc3ccc(OC(C)C)cc3)cnc2c1
Cc1cc(=O)c(-c2ccc(Oc3cccc(C(F)(F)F)c3)cc2)c(C)[nH]1
O=c1cc(NCCCNCc2cc(Cl)cc(Cl)c2OCc2ccccc2)[nH]c2ccccc12
O=C(NCCCCN1CCC(c2ccc(OC(F)(F)F)cc2)CC1)c1ccc(NC(=O)c2ccc(Cl)cc2)cc1
Cc1cc(NCCC(=O)NCCc2ccccc2)nc(NCCc2ccc(F)cc2)n1
O=C(/C=C/c1ccc(Cl)c(Cl)c1)NC1CCN(Cc2ccc(O)cc2)CC1
c1ccc(Oc2cccc(Nc3ccnc4ccccc34)c2)cc1
Cc1cccc2[nH]c(-c3ccc(-c4cccc(NC(=O)NCc5cccc(F)c5)c4)cc3)nc12
Cc1ccc(NC(=O)NCCCCCN2CCC(c3c[nH]c4ccccc34)CC2)cc1I
COc1ccc(Cn2c(SCc3ccc(C)cc3)nc3cc(OC)c(OC)cc3c2=N)cc1Cl
COc1ccc(NC(=O)c2cc(-c3ccc(NC(C)=O)cc3)cnc2N)cc1
O=C(NCCc1ccc(Cl)c(Cl)c1)c1ccc(CNC(=O)c2ccc(O)c(-c3ccc(Cl)c(Cl)c3)c2)cc1
CCN(CC)C(=NCCCCCCN=C(NC(N)=NCc1cccc(Cl)c1)N(CC)CC)NC(N)=NCc1cccc(Cl)c1
CNCCNCc1cccc(-c2ccc(-c3nc4ccc(C(F)(F)F)cc4[nH]3)cc2)c1
COc1ccc(-c2cccc(NC(=O)c3ccc(F)cc3)c2)cc1CNC(C)C
O=C1Nc2cccc3c2C1(CCCCN1CCC(c2cc4ccncc4[nH]2)CC1)CCC3 (stereo not given)
O=C(/C=C/c1ccc(Cl)c(Cl)c1)NCCCCCN1CCC(NC(=O)Nc2cccc(C(F)(F)F)c2)CC1
O=C(/C=C/c1ccc(Cl)c(Cl)c1)NC1CCC(CN2CCC(c3c[nH]c4ccncc34)CC2)CC1 (stereo not given)
Cc1cc(-c2ccc(O)c(CNC3CCCCC3)c2)cnc1N
O=C(Nc1cccc(-c2ccc(-c3nc4ccc(F)cc4[nH]3)cc2)c1)c1cccnc1
COc1ccc2ncc(F)c(CCN3CC[C@H](NCc4cc5c(s4)CCCN5)[C@H](O)C3)c2n1
CN(C)C(=O)C(CC(=O)NCc1ccccc1Cl)N(C)C (stereo not given) (tested in a mixture with another compound)
CC(C)Oc1ccc2c(c1)OC(c1ccccc1)(C(F)(F)F)NC2=O (stereo not given)
COc1ccc2ncc(F)c(CCN3CCC(CNC(=O)C(=O)c4c[nH]c5ccccc45)CC3)c2n1
COc1ccc(C2C(C(=O)Nc3ccccc3)=C(C)Nc3c(C(=O)Nc4ccccc4)cnn32)cc1 (stereo not given)
Cc1cccc2[nH]c(-c3ccc(-c4ccc(CN5CCCCC5CO)cc4)cc3)nc12 (stereo not given)
COc1cc(Cc2cnc(N)nc2N)cc(OCCCCc2nn[nH]n2)c1OC
CC(C)(C)NC(=O)COC(=O)c1c2c(nc3ccccc13)C(=Cc1ccc3c(c1)OCO3)CCC2
CN1CCC(C(=O)Nc2cccc(-c3ccc(-c4nc5ccc(C(F)(F)F)cc5[nH]4)s3)c2)CC1
COCc1cccc(-c2cc(-c3ccc(S(C)(=O)=O)cc3)cnc2N)c1
NC(=O)COc1cccc2c1CCN(CCN1CCC(NC(=O)c3ccc(-c4ccc(Cl)cc4)cc3)CC1)C2
O=c1cc(NCCCNCc2ccc(Cl)c(Cl)c2)[nH]c2cc(Cl)ccc12
Cn1nccc1C(=O)NCCNCc1ccc(-c2ccc(-c3nc4ccc(C(F)(F)F)cc4[nH]3)cc2)cc1
FC(F)(F)c1cccc(C=NNc2nc3ccccc3[nH]2)c1

The molecules below were run against Calcium-dependent protein kinase 4 (Plasmodium falciparum (isolate 3D7)) (UniProt Q8IBS5) (assay: PfCDPK4 kinase inhibitors, biochemical, TCAMS library (AID 1159588; cut-off not given, nearly all actives have IC50 up to about 0.91 µM)). Conditions: recombinant PfCDPK4, Kinase-Glo ATP depletion luminescence.
Calcium-dependent protein kinase 4 (Plasmodium falciparum (isolate 3D7)), sequence (Q8IBS5 whole entry, looked up): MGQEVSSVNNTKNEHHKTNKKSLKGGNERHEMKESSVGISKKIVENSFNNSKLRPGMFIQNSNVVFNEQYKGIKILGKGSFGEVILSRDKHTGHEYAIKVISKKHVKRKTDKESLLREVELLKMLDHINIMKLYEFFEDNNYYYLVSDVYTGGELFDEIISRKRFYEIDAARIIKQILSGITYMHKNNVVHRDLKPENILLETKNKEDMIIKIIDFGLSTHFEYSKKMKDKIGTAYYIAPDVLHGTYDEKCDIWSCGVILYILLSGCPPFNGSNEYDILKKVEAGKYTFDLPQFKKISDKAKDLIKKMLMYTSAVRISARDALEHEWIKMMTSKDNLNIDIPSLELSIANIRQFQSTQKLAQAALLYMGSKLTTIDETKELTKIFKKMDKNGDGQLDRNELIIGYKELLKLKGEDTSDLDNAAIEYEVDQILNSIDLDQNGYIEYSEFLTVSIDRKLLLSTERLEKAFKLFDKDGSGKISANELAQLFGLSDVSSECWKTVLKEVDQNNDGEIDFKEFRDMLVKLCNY

outcome, inactive:
CC(=O)N/N=C/[C@H](CCc1ccccc1)NC(=O)[C@H](CC(C)C)NC(=O)c1ccc(OCCN2CCOCC2)cc1
CN1CCN(Cc2ccc(-c3cc4nccc(Nc5ccc(Oc6ccccc6)cc5)c4cc3Cl)o2)CC1
Cc1ccc(NCc2cccc(F)c2)cc1S(=O)(=O)N[C@@H]1CCN(C#N)C1
COc1ccc(NC(=O)N2CCN(CCCCCNC(=O)/C=C/c3ccc(C(F)(F)F)cc3)CC2)cc1Cl
NC1=NC(c2ccccc2)(c2cccc(O)c2)C(=O)N1CCCc1ccccc1 (stereo not given)
COc1c(C2CCN(CCCCNC(=O)c3noc(-c4ccc(C#N)cc4)n3)CC2)ccc2c1CCCC2
Cc1noc(C)c1-c1ccc2c(Nc3ccccc3C(C)(C)C)c(C(=O)NCc3ccc(OC(C)C)cc3)cnc2c1
Cc1cc(=O)c(-c2ccc(Oc3cccc(C(F)(F)F)c3)cc2)c(C)[nH]1
O=c1cc(NCCCNCc2cc(Cl)cc(Cl)c2OCc2ccccc2)[nH]c2ccccc12
O=C(NCCCCN1CCC(c2ccc(OC(F)(F)F)cc2)CC1)c1ccc(NC(=O)c2ccc(Cl)cc2)cc1
Cc1cc(NCCC(=O)NCCc2ccccc2)nc(NCCc2ccc(F)cc2)n1
O=C(/C=C/c1ccc(Cl)c(Cl)c1)NC1CCN(Cc2ccc(O)cc2)CC1
c1ccc(Oc2cccc(Nc3ccnc4ccccc34)c2)cc1
Cc1cccc2[nH]c(-c3ccc(-c4cccc(NC(=O)NCc5cccc(F)c5)c4)cc3)nc12
Cc1ccc(NC(=O)NCCCCCN2CCC(c3c[nH]c4ccccc34)CC2)cc1I
COc1ccc(Cn2c(SCc3ccc(C)cc3)nc3cc(OC)c(OC)cc3c2=N)cc1Cl
COc1ccc(NC(=O)c2cc(-c3ccc(NC(C)=O)cc3)cnc2N)cc1
O=C(NCCc1ccc(Cl)c(Cl)c1)c1ccc(CNC(=O)c2ccc(O)c(-c3ccc(Cl)c(Cl)c3)c2)cc1
CCN(CC)C(=NCCCCCCN=C(NC(N)=NCc1cccc(Cl)c1)N(CC)CC)NC(N)=NCc1cccc(Cl)c1
CNCCNCc1cccc(-c2ccc(-c3nc4ccc(C(F)(F)F)cc4[nH]3)cc2)c1
COc1ccc(-c2cccc(NC(=O)c3ccc(F)cc3)c2)cc1CNC(C)C
O=C1Nc2cccc3c2C1(CCCCN1CCC(c2cc4ccncc4[nH]2)CC1)CCC3 (stereo not given)
O=C(/C=C/c1ccc(Cl)c(Cl)c1)NCCCCCN1CCC(NC(=O)Nc2cccc(C(F)(F)F)c2)CC1
O=C(/C=C/c1ccc(Cl)c(Cl)c1)NC1CCC(CN2CCC(c3c[nH]c4ccncc34)CC2)CC1 (stereo not given)
Cc1cc(-c2ccc(O)c(CNC3CCCCC3)c2)cnc1N
O=C(Nc1cccc(-c2ccc(-c3nc4ccc(F)cc4[nH]3)cc2)c1)c1cccnc1
COc1ccc2ncc(F)c(CCN3CC[C@H](NCc4cc5c(s4)CCCN5)[C@H](O)C3)c2n1
CN(C)C(=O)C(CC(=O)NCc1ccccc1Cl)N(C)C (stereo not given) (tested in a mixture with another compound)
CC(C)Oc1ccc2c(c1)OC(c1ccccc1)(C(F)(F)F)NC2=O (stereo not given)
COc1ccc2ncc(F)c(CCN3CCC(CNC(=O)C(=O)c4c[nH]c5ccccc45)CC3)c2n1
COc1ccc(C2C(C(=O)Nc3ccccc3)=C(C)Nc3c(C(=O)Nc4ccccc4)cnn32)cc1 (stereo not given)
Cc1cccc2[nH]c(-c3ccc(-c4ccc(CN5CCCCC5CO)cc4)cc3)nc12 (stereo not given)
COc1cc(Cc2cnc(N)nc2N)cc(OCCCCc2nn[nH]n2)c1OC
CC(C)(C)NC(=O)COC(=O)c1c2c(nc3ccccc13)C(=Cc1ccc3c(c1)OCO3)CCC2
CN1CCC(C(=O)Nc2cccc(-c3ccc(-c4nc5ccc(C(F)(F)F)cc5[nH]4)s3)c2)CC1
COCc1cccc(-c2cc(-c3ccc(S(C)(=O)=O)cc3)cnc2N)c1
NC(=O)COc1cccc2c1CCN(CCN1CCC(NC(=O)c3ccc(-c4ccc(Cl)cc4)cc3)CC1)C2
O=c1cc(NCCCNCc2ccc(Cl)c(Cl)c2)[nH]c2cc(Cl)ccc12
Cn1nccc1C(=O)NCCNCc1ccc(-c2ccc(-c3nc4ccc(C(F)(F)F)cc4[nH]3)cc2)cc1
FC(F)(F)c1cccc(C=NNc2nc3ccccc3[nH]2)c1
